Screens deposited in PubChem by National Center for Advancing Translational Sciences (NCATS).
BAZ2B block – BAZ2B (human) inhibition. Q9UIF8. Potency, µM (titrated, usually from 114 µM), without a hit: top-dose activity change, negative = inhibition, most hits filed as inhibitors. AlphaScreen BAZ2B-H3K14Ac peptide displacement. 360,000 tested, 4.4% active. AID 504333; also: % is scaled to controls: 0 for no effect and ±100 for the full control effect; nearly all actives have a fitted effect of over 60% in size
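AlphaScreen displacement of biotin-H3(5-23)K14Ac peptide (50 nM final) from BAZ2B (50 nM final) in PBS pH 7.4, 0.01% Tween-20; complex preformed 30 min RT, then compounds (top 110 uM) 30 min RT, beads 20 min dark.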
HP1b chromo inh – HP1-beta chromodomain-methylated histone interaction inhibition; P83916; AlphaScreen HP1-beta / biotin-H3K9me3 peptide binding; Potency, µM (titrated, usually from 114 µM), for the others: at the top dose activity change, negative = inhibition, most hits filed as inhibitors; 390,000 tested, 0.56% active; AID 540317; also: nearly all actives have a fitted effect of over 70% in size
Target sequence (P83916 whole entry, looked up): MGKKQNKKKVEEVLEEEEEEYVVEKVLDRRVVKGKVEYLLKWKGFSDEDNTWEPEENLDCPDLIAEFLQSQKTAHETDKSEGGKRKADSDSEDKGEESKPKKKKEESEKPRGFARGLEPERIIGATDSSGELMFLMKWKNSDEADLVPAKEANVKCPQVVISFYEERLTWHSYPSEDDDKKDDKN
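Compound inhibition of the preformed complex between 50 nM HP1-beta and 50 nM biotinylated H3K9me3 peptide was read by AlphaScreen. Buffer was PBS pH 7.4 with 0.01% Tween-20. Incubations ran 30 min at room temperature, with 10 ug/mL donor/acceptor beads.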
G9a inh – inhibitors of human histone lysine methyltransferase G9a | Q96KQ7 | G9a H3K9 monomethylation, AlphaScreen, 2 h | Potency, µM (doses to about 102 µM), inactives show at the highest dose activity, negative = inhibition, most hits filed as inhibitors | 350,000 tested, 8.8% active | AID 504332; also: % is scaled to controls: 0 for no effect and ±100 for the full control effect; nearly all actives have a fitted effect of over 75% in size
Target sequence (Q96KQ7 913-1193 limits assumed): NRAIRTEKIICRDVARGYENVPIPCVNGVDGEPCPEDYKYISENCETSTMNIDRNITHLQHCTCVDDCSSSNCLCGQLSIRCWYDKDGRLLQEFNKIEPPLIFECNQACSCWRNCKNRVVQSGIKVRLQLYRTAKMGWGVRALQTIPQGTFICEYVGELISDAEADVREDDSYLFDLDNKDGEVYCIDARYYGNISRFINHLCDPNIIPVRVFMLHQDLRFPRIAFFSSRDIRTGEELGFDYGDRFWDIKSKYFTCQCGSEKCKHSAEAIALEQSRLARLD
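Compounds were preincubated with 20 nM G9a for 15 min, after which biotinylated H3K9 peptide (500 nM) and SAM (20 uM) started a 2 h room-temperature reaction. Monomethylated product was quantified by antibody-based AlphaScreen chemiluminescence.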
GLS inh – blocks human kidney-isoform glutaminase activity; GLS enzymatic activity, qHTS titration; AID 624170; Potency, µM (top dose mostly 45.5 µM), for inactives: at the top dose activity change, negative = inhibition, most hits filed as inhibitors; O94925; 410,000 tested, 0.21% active; also: % is scaled to controls: 0 for no effect and ±100 for the full control effect
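Coupled fluorescence readout: glutamate oxidase/HRP/Amplex Red detect glutamate formed by hKGA from L-glutamine (1 mM solution added). Buffer 45 mM KH2PO4 pH 8.2, 0.02% Tween-20; reads at t0 and 30 min RT.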
JMJD2A Tudor inh – blocks the human JMJD2A Tudor domain; 390,000 tested, 4.4% active; AID 504339; AlphaScreen JMJD2A-Tudor / H3K4me3 peptide binding; O75164; Potency, µM (top dose mostly 114 µM), for inactives: at the top dose activity change, negative = inhibition, actives largely listed as inhibitors; also: % is scaled to controls: 0 for no effect and ±100 for the full control effect; nearly all actives have a fitted effect of over 50% in size
* hit, by the source's call; ? = inconclusive; . = no result given; [ ] = another dose, or the depositor's remark. In the library only some 10% were active in any assay of this set; here they are far more common. Calls follow the shape of the dose curve; as a rule, active = well fitted curve in the direction sought with a large enough effect; inconclusive = small, poorly fitted or top-dose-only effect, or another doubt; inactive = no such curve, though single readings can be large; an effect the other way counts as inactive or inconclusive. Potency is read from the fitted curve at half-maximal effect.

SMILES | BAZ2B block | HP1b chromo inh | G9a inh | GLS inh | JMJD2A Tudor inh
O=C(c1ccc(Cl)c(S(=O)(=O)NCc2ccco2)c1)N1CCN(c2ccccc2F)CC1 | -10% | -32% | -12% | 12% | 56µM*
COc1cccc(C(=O)N2CCC[C@@H]2C(=O)N2CCC[C@H]2C(=O)NCc2ccncc2)c1 | . | . | . | -4% | .
CCOc1ccc(NC(=O)CN(C)C(=O)Cn2cnc3c2c(=O)n(C)c(=O)n3C)cc1OCC | -4% | 22% | 50µM* | -6% | 1%
O=C(CN1CCOCC1)Nc1ccc(F)cc1 | -16% | 69% | 18% | -5% | 6%
COc1cc(OC)cc(C(=O)Oc2ccc(/C=N/Nc3nc4ccccc4s3)cc2OC)c1 | -11% | 1% | 28µM* | -1% | -29%
CC1CCCN(CCC(=O)c2ccc(Br)cc2)C1 (stereo not drawn) | 5% | 19% | ? | -13% | -16%
Cc1ccc(S(=O)(=O)Nc2c(O)c3ccccc3oc2=O)cc1 | -3% | 46% | 28µM* | -11% | -14%
CSc1ccc(CNc2cccc3ccccc23)cc1 | -37% | -14% | ? | 27% | -35%
CN1C(=O)c2c(sc3c2CCCC3)NC1c1ccccc1O (stereo not drawn) | -28% | . | ? | . | .
O=C(CS(=O)(=O)c1ccccc1)Nc1ccc(Cl)cn1 | -19% | 27% | 52% | 2% | -19%
C=CCc1cccc(Cl)c1OCCCNC1CCCC1 | ? | 8% | . | -13% | 50µM*
Cc1ccc(C(=O)C[n+]2cc(-c3ccc(C)cc3)n3c2CCCCC3)cc1 | 31% | 7% | ? | 4% | -13%
O=C(O)c1ccc(Cl)c(NC(=S)NC(=O)c2cccc(COc3ccccc3)c2)c1 | 50µM* | ? | -1% | -29% | ?
COCCNC(=O)CSc1cc(-c2ccccc2)c2ccc(OC)cc2n1 | -15% | 48% | 22µM* | -20% | -24%
COc1ccc(-c2cc(-c3ccccc3)c(C#N)c(SCC(=O)O)n2)cc1 | . | 60% | . | 0% | 2%
CCc1ccc(CNC(=O)Cn2nc(C)c3nn(-c4ccc(Cl)cc4)c(C)c3c2=O)cc1 | 2% | 19%[57 µM] | 1%[59 µM] | 3% | -4%
CCOC(=O)c1cnc2ccccc2c1Nc1cc(C(=O)O)ccc1C | -1% | 49% | 50µM* | 1% | -3%[11.4 µM]
CSCCC(NS(=O)(=O)c1ccc2c(c1)oc(=O)n2C)C(=O)NCc1ccc(Cl)cc1 (stereo not drawn) | 8% | 15% | -18%[59 µM] | -11% | -8%
CCOC(=O)C(CC(=O)O)NCc1ccco1 (stereo not drawn) | -5% | 4% | 40µM* | 1% | 18µM*
O=Cc1cc(N=Nc2ccc(S(=O)(=O)O)cc2)ccc1O | . | -3% | . | ? | -19%
COc1ccc(-n2cnc3cc(NCc4cccs4)ccc32)cc1 | 18µM* | 40µM* | ? | 28% | -15%[11.4 µM]
Cc1ccc(C)c(NC(=O)C(Sc2nnc(-c3cccs3)o2)c2ccccc2)c1 (stereo not drawn) | 2% | ? | 79µM* | 9% | -22%
Cc1cccc(Nc2nc(NCc3ccco3)c3ccccc3n2)c1 | ? | -10% | 18µM* | 0% | ?
CN(C)S(=O)(=O)c1ccc(C(=O)NCC(=O)N/N=C/c2ccco2)cc1 | -4% | 44% | -4% | -1% | -14%
C#CCOCCOCCOCCNc1nc(N2CCN(C(=O)[C@H](C)n3cc(CCC(=O)O)nn3)CC2)nc(N2CCN(C(=O)[C@H](C)n3cc(CCC(=O)O)nn3)CC2)n1 | . | 21% | . | 1% | ?
SMILES | BAZ2B block | HP1b chromo inh | G9a inh | GLS inh | JMJD2A Tudor inh
O=C(CCN1C(=O)/C(=C\C=C\c2ccccc2)SC1=S)Nc1cccc(C(=O)O)c1 | 20µM* | ? | . | 1% | 50µM*
Cc1cccnc1NC(=O)CNC(=O)c1cccs1 | 11% | 18% | 8%[0.501 µM] | -3% | -8%
CCCCCCCCNC(=S)NCCN1CCCCC1 | ? | ? | 45µM* | -6% | 79µM*
CC1(C)CC(=O)C(C=NCCN2CCN(C(=O)NC34CC5CC(CC(C5)C3)C4)CC2)=C(O)C1 | 15% | 41% | 50µM* | 3% | -16%
CN=C1N[C@H](c2ccccc2)N(c2ccccc2)S1 | . | ? | . | . | 25µM*
CCCCN(CCCC)S(=O)(=O)c1ccc(OC)c2ncccc12 | 8% | 19% | 20%[59 µM] | 7% | -12%
COc1ccccc1/C=C/CN1CCSCC1 | 56µM* | ? | 32µM* | 0% | 6.3µM*
CN(C)CCCN1c2ccccc2Sc2ccc3ccccc3c21 | . | 7% | . | 22% | -33%
O=c1cc(CO)oc(CN2CCN(c3cccc(C(F)(F)F)c3)CC2)c1O | ? | 24% | ? | 25% | -16%
CCOc1ccc(S(=O)(=O)N2CCOCC2)cc1NC(=O)CN1C(=O)NC(CC)(c2ccccc2)C1=O (stereo not drawn) | -16% | 37% | 2% | 0% | -12%
COc1cccc(N=Nc2c(=O)[nH]n3c(=O)c4c([nH]c23)CCC4)c1 | 45µM* | ? | ? | 0% | 50µM*
COC(=O)c1cc(N/C(N)=N/c2nc(C)cc(C)n2)cc(C(=O)OC)c1 | . | . | . | -15% | .
Cc1nc(SCCc2nc3ccccc3[nH]2)c2oc3ccccc3c2n1 | . | 10% | . | 4% | ?
O=C(c1ccccc1)N1CCN(Cc2cccc(Oc3ccccc3)c2)CC1 | 50µM* | -11% | 16µM* | 21% | 40µM*
O=C1CCCN2N=C(SCC(=O)Nc3ccc(OC(F)(F)F)cc3)SC2=N1 | -1% | 8% | 5% | -1% | -11%
COc1cccc(CNS(=O)(=O)c2ccc(-n3cnnn3)c(C)c2)c1 | -1% | 48% | 2% | -3% | -8%
CC(/C=C/c1ccc(N(C)C)cc1)=N\N=C1\NC(=O)CC(C(=O)Nc2ccccc2)S1 (stereo not drawn) | ? | -12% | ? | 17% | ?
CC(=O)O[C@@]1(C(C)=O)CCC2C3C=C(C)C4=CC(=O)CCC4(C)C3CCC21C (stereo partly drawn) | . | . | -25%[2.33 µM] | . | .
CN(C)c1ccc(NC(=S)c2ccc3ccccc3n2)cc1 | 2.5µM* | 41% | 2µM* | -24% | -12%
S=c1[nH]nc(COc2ccc3ccccc3c2)o1 | -34% | -15% | 0.89µM* | 41% | -23%
Nc1ccc(C(=O)Nc2ccc3c(O)cc(S(=O)(=O)O)cc3c2)cc1 | . | -7%[57 µM] | . | 6.3µM* | 56µM*
Cc1cc(N)ccc1NC(=O)CN1CCCC1 | 50µM* | ? | 25µM* | 14% | 22µM*
O=C(/C=C\NCC(=O)c1ccccc1)c1ccc2ccccc2c1 | -34% | -14% | 7.9µM* | 2% | ?
COC(C(=O)Nc1ccc(Cl)cc1C)c1ccccc1 (stereo not drawn) | -9% | 29% | 8.9µM* | 7% | -15%[57.1 µM]
